TDP1 cell noCPT – qHTS for Inhibitors of human tyrosyl-DNA phosphodiesterase 1 (TDP1): qHTS in cells in absence of CPT | Potency, µM (doses to about 46.2 µM), for inactives: at the top dose activity change, negative = growth inhibition, hits mostly inhibitors | hit rate 15% among 420,000 | AID 686978, 2013 | DT40 Tdp1-/- hTDP1 cells, no CPT, ATP luminescence, 48 h; also: potency is read from the fitted curve at half-maximal effect; % is scaled to controls: 0 for no effect and ±100 for the full control effect; nearly all actives have a fitted effect of over 55% in size
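Growth of hTDP1-complemented DT40 Tdp1-knockout cells is measured by ATP luminescence after at least 48 hr compound exposure at 37 °C, with DMSO substituting for the 20 nM CPT used in the parallel screen.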
TGFb SMAD3 inh – TGF-b pathway inhibition | Potency, µM (doses to about 46.1 µM), inactives show at the highest dose activity, negative = inhibition, most hits filed as inhibitors | hit rate 1.2% among 410,000 | HepG2 CAGA-GFP TGF-b/SMAD3 reporter, GFP fluorescence, 18 h; TGF-beta stimulated, 500 pg/mL final; also: potency is read from the fitted curve at half-maximal effect; % is scaled to controls: 0 for no effect and ±100 for the full control effect; nearly all actives have a fitted effect of over 65% in size
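First, reporter cells (HEPG2 CAGA-GFP) rested 2 h at 37 degrees C. Next, compounds were pinned in and TGF-beta added to 500 pg/mL final. After 18 h, GFP was imaged per cell and summed per well.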
TDP1 block – inhibitors of human tyrosyl-DNA phosphodiesterase TDP1 | Potency, µM (series often up to 130 µM), without a hit: at the top dose activity change, negative = inhibition, most hits filed as inhibitors | recombinant TDP1, AlphaScreen DNA substrate cleavage | Q9NUW8 | hit rate 0.28% among 350,000; also: potency is read from the fitted curve at half-maximal effect; % is scaled to controls: 0 for no effect and ±100 for the full control effect; nearly all actives have a fitted effect of over 40% in size
Target sequence (Q9NUW8 whole entry, looked up): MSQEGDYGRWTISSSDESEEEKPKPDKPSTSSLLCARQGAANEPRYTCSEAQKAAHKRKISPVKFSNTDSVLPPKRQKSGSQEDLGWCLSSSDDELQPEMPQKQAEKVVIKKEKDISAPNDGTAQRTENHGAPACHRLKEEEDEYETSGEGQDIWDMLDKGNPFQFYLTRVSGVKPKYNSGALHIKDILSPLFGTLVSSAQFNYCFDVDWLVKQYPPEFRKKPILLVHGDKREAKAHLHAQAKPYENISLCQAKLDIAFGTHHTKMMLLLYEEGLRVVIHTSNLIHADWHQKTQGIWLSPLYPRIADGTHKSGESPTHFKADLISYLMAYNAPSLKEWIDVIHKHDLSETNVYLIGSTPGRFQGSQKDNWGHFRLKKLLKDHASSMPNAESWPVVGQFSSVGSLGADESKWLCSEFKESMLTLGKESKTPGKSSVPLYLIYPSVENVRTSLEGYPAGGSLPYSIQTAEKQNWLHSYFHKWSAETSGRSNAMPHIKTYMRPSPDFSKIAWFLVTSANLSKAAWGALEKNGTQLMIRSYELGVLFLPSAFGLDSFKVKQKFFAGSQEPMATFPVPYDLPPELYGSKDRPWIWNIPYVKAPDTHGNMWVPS
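Tdp1 1 nM final; 15 min RT w/ cpd; substrate 15 nM, 5 min; beads 10 ug/ml, 10 min; AlphaScreen read. Neg ctrl: no enzyme.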
DT40 TDP1 CPT – growth inhibition of DT40 Tdp1-/-;hTDP1 cells with camptothecin (screen for TDP1 inhibitors); chicken DT40 Tdp1-/-;hTDP1 cells + 20 nM CPT, ATP luminescence, 48 h; Potency, µM (highest dose often 46.2 µM), for inactives: at the highest dose activity change, negative = growth inhibition, hits mostly inhibitors; hit rate 12% among 420,000; AID 686979; also: potency is read from the fitted curve at half-maximal effect; % is scaled to controls: 0 for no effect and ±100 for the full control effect; nearly all actives have a fitted effect of over 55% in size
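Chicken DT40 Tdp1-/- cells complemented with human TDP1, 400 cells/well, exposed to compounds plus 20 nM camptothecin for at least 48 h at 37 C; viability read as ATP content by CellTiter-Glo luminescence.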
IL1B secr inh – inflammasome signaling inhibition, IL-1 beta readout. THP-1 LPS/ATP IL-1B secretion, AlphaLISA, 16 h; hits give low values. activity change, % at 57.5 µM. hit rate 4.7% among 360,000; in the data active = activity change below about -50%; inconclusive = mostly about -30% to -49%; also: % is scaled to controls: 0 for no effect and ±100 for the full control effect
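Secreted IL-1B measured by AlphaLISA bead assay after 16 h compound exposure of THP-1 cells; compounds (final up to 57.5 uM) added 1 h before LPS (250 ng/mL) and ATP (1.25 mM) stimulation; lower signal means less secretion.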
HepG2 viability – HepG2 cytotoxicity, counter-screen for TGF-b inhibitors; Potency, µM (series often up to 46.1 µM), for the others: at the top dose activity change, negative = cytotoxicity, most hits filed as cytotoxic; AID 588856; hit rate 0.76% among 410,000; HepG2 CAGA-GFP viability, ATP luminescence, 18 h; also: potency is read from the fitted curve at half-maximal effect
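CellTiter-Glo luminescence gave cytotoxicity after 18 hours at 37 degrees C. The cells were HepG2 CAGA-GFP in 1% FBS DMEM, stimulated with 500 pg/mL TGF-beta after compound addition. %Activity was normalised to no-cell wells (complete cell-killing) and DMSO (no toxicity), and curves were fitted and classified.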
* hit, by the source's call; i = inactive; ? = inconclusive; / = no result shown; [ ] = dose if it differs, or a comment. Hits are enriched below; roughly 18% of the tested compounds scored in any of these assays. Unless noted, calls follow the shape of the dose curve; as a rule, active = well fitted curve in the direction sought with a large enough effect; inconclusive = small, poorly fitted or top-dose-only effect, or another doubt; inactive = no such curve, though single readings can be large; an effect the other way counts as inactive or inconclusive.

SMILES	TDP1 cell noCPT	TGFb SMAD3 inh	TDP1 block	DT40 TDP1 CPT	IL1B secr inh	HepG2 viability
CC[C@H](C)[C@H](NC(=O)CNC(=O)[C@H](C)NC(=O)[C@H](C)N)C(=O)NCC(=O)N[C@H](C(=O)N[C@@H](CC(C)C)C(=O)N[C@H](C(=O)N[C@H](C(=O)O)C(C)C)[C@@H](C)O)[C@@H](C)CC	/	/	4.3%	/	/	/
C=C(NNC(C)=O)c1ccc(O)cc1	6.6%	5.1%	/	-4.9%	/	-5.0%
Cc1ccc2c(c1)c1c(n2CC(O)CN2CCCCCC2)CCCC1 (configuration not stated)	14.6µM*	-19.9%	/	?	-74.0*	-40.7%
CC(=O)NC1=NC(=O)/C(=C/c2cn(C(C)=O)nc2-c2ccccc2)S1	?	1.6%	/	?	2.8	1.7%
CCCCNC(=O)C1(C)CCN1Cc1cc(C)ccc1C (configuration not stated)	?	?	/	23.1µM*	-0.3	-34.3%
Nc1nonc1-n1nnc(C(=O)N/N=C/c2ccc(Br)cc2)c1CSC1=NCCS1	25.9µM*	1.0%	0.0%	?	-101.5*	2.5%
COc1ccc(CC(=O)Nc2nc3c(s2)CC(C)CC3)cc1 (configuration not stated)	?	1.5%	6.8%	?	/	-12.6%
COC(=O)C1=CN(c2ccc(F)cc2)C=C(C(=O)OC)C1c1cccc(Br)c1	?	-1.1%	-12.5%	23.1µM*	?	6.1%
Cc1cccc(CNC(=O)c2ccc3c(c2)c(C)c(C)n3Cc2ccccc2)c1	?	16.0%	7.9%	20.6µM*	/	-32.4%
Cc1nc(-c2ccc(F)cc2)sc1CCNC(=O)C(=O)Nc1ccc2c(c1)OCCO2	?	3.4%	-3.0%	?	/	1.0%
CC(C)c1ccccc1NC(=O)Nc1ccc2c(c1)OCO2	-20.0%	-1.1%	4.2%	16.4µM*	6.2	-12.5%
COc1ccc(NC(=O)Nc2c(C)n(C)n(-c3ccccc3)c2=O)cc1OC	18.7%	-20.3%	3.0%[56.1 µM]	13.6%	i	2.6%
Cc1csc(SC(C)C(=O)Nc2ccccc2C)n1 (configuration not stated)	-27.5%	4.7%	0.0%	-28.2%	0.0	13.5%
Cc1cccc(NC(=O)CN2C(=O)N/C(=C\c3ccc(-c4cccc(C(=O)O)c4)o3)C2=O)c1	-18.5%	?	/	10.5%	11.4	12.3%
CCOC(=O)c1sc2nc(-c3ccco3)c3c(c2c1N)CC(C)(C)OC3	20.6µM*	?	-2.1%	20.6µM*	-52.6*	-20.5%
O=C1CC(c2ccccc2F)c2cc3c(cc2N1)CCC3 (configuration not stated)	4.61µM*	?	4.1%	3.26µM*	40.7	-16.6%
CCOC(=O)c1c(CSc2ccccc2)n(C)c2cc(Br)c(OCC(O)CNC(CO)(CO)CO)cc12 (configuration not stated)	14.6µM*	?	0.0%	?	-100.5*	-101.2%
Cc1c(NC(=O)COC(=O)c2ccccc2O)c(=O)n(-c2ccccc2)n1C	-14.7%	-12.7%	/	1.9%	-21.5	1.4%
Fc1ccc(-c2nc3ccc(Cl)cn3c2Cc2ccccc2C(F)(F)F)cc1	?	12.6µM*	/	?	22.8	-42.3%
CCN1CCN(CCCNC(=O)c2ccccc2NC(=O)C2=C(C)OCCS2)CC1	23.4%	10.2%	4.1%	2.2%	0.0	4.9%
CC1(C(=O)NCc2cccc3ccccc23)CCN1Cc1cc2ccccc2o1 (configuration not stated)	?	-44.9%	/	?	-16.2	-27.8%
COc1ccc(NC(=O)c2ccc3c(c2)N(C)CCS3)cc1	?	0.8%	/	?	-8.5	-10.5%
COc1cccc(C(=O)NCCNC(=O)c2ccco2)c1	-5.6%	-10.6%	/	-14.8%	5.2	-8.1%
O=C(c1ccco1)N1CCN(C(c2ccc(Cl)cc2)c2nnnn2Cc2ccccc2)CC1 (configuration not stated)	-23.8%	-1.7%	-1.1%	-22.1%	-51.0*	5.0%
O=C(Nc1nc2cc3c(cc2s1)OCO3)C1CC1	3.66µM*	-0.5%	/	4.11µM*	2.6	0.4%
SMILES	TDP1 cell noCPT	TGFb SMAD3 inh	TDP1 block	DT40 TDP1 CPT	IL1B secr inh	HepG2 viability
Cc1nc2ccc(S(=O)(=O)N3CCCCC3)cc2s1	-11.4%	-1.7%	/	0.3%	6.5	2.1%
COc1ccc2c(CNCCc3cccs3)c(C(=O)O)n(Cc3ccc(F)cc3Cl)c2c1	6.51µM*	?	10.3%	8.2µM*	/	17.8µM*
Cc1cccc(NC(=O)c2c(C)cc(C)nc2SCC(=O)c2ccccc2)c1	16.4µM*	?	0.5%	?	/	-21.3%
CCCn1c2ccccc2c2cnn(CC(=O)NCc3ccccc3Cl)c(=O)c21	?	-13.2%	6.2%	?	/	-48.6%
COC(=O)c1ccc(Cl)cc1NC(=O)Nc1nnc(N(C)Cc2ccccc2)s1	-21.5%	-4.4%	-2.9%	-21.3%	/	-25.8%
O=C(N/N=C/C=C\c1ccccc1)c1cnccn1	-20.1%	22.3%	3.5%	-19.4%	-11.4	-0.5%
O=C(NCCC1CCCCN1S(=O)(=O)c1ccccc1)C(=O)NC1CCCC1 (configuration not stated)	?	?	0.7%	-19.4%	-2.5	-1.8%
Cc1nc(NCc2c(C)nn(C)c2Cl)sc1-c1ccn(CC2COc3ccccc3O2)n1 (configuration not stated)	20.6µM*	/	/	16.4µM*	/	/
C=CCNc1nc(-c2cc3ccccc3o2)cs1	-18.0%	5.1%	7.0%	-19.5%	-95.1*	-2.1%
CC(C)=CC/C=C1\CCC(C(=O)O)C(C(=O)O)C1 (configuration not stated)	0.0291µM*	-4.3%	6.8%	?	27.9	-11.4%
CN(Cc1ccccc1)c1cc2c(c3c1ccn3C)C1CCC2O1 (configuration not stated)	18.4µM*	?	/	?	-2.4	1.9%
C/C(=N\NC(=O)c1nnn(-c2nonc2N)c1C(C)C)c1cc(C)sc1C	?	?	3.2%	?	-10.5	-19.9%
O=C(Nc1ccccc1)Nc1ccc(F)cc1F	23.1µM*	-0.7%	-4.9%	?	-12.1	-2.2%
COc1cccc(-c2cc(NCc3ccc(OC)cc3OC)ncn2)c1	13µM*	/	/	10.3µM*	/	/
